Seven molecules from PubChem BioAssay (EPA / NIEHS) can be followed below.

The nature of test [1]: TOX21_p53_BLA_p2_viability: Viability Assessment in the Tox21 HCT-116 p53 Agonism Beta-lactamase Assay, Phase 2 (AID 2283591).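 Also: compound exposure lasted 16 h at 37 °C; actives lower the ATP signal meaning cytotoxicity.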 The procedure, abridged: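 HCT-116 p53-bla cells (4000/well) rested 5 h at 37C, then received compounds in DMSO (217-fold dilution) for 16 h at 37C, 5% CO2. After the CCF4 read, CellTiter-Glo was added; ATP luminescence was read after 30 min at room temperature.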

A short description of test [2]: TOX21_p53_BLA_p3_viability: Viability Assessment in the Tox21 HCT-116 p53 Agonism Beta-lactamase Assay, Phase 3 (AID 2283593).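 Also: cells exposed to compound for 16 h before reading.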 The procedure, abridged: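 HCT-116 cells (4000/well) rested 5 h at 37C, then got DMSO compounds by pin tool (217-fold dilution) for 16 h at 37C, 5% CO2. After the bla read, CellTiter-Glo was added and luminescence read at 30 min, room temperature.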

Test [3] has as its target Cellular tumor antigen p53 (Homo sapiens) (UniProt P04637). Put plainly: TOX21_p53_BLA_p3_ratio: Tox21 HCT-116 p53 Agonism Beta-lactamase Assay, Ratio, Phase 3 (AID 2283596). The procedure, abridged:
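HCT116 p53-bla cells (4000/well) given compound in DMSO (217-fold dilution) after 5 h, incubated 16 h at 37C. CCF4-AM substrate 2 h at room temperature; 460/530 nm emission ratio, gain fitted against DMSO.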

For test [4] the target is unchanged. Put plainly: TOX21_p53_BLA_p5_ratio: Tox21 HCT-116 p53 Agonism Beta-lactamase Assay, Ratio, Phase 5 (AID 2283599). The gist of the method: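 HCT-116 cells carrying a p53-inducible beta-lactamase reporter were seeded at 4000 cells/well and dosed after 5 h with compound in DMSO (217-fold dilution). After 16 h at 37C, CCF4-AM substrate was added for 2 h, and the 460/530 nm emission ratio was scored as gain-of-signal versus DMSO.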

A short description of test [5]: TOX21_p53_BLA_p4_viability: Viability Assessment in the Tox21 HCT-116 p53 Agonism Beta-lactamase Assay, Phase 4 (AID 2283597).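 Also: hits lower the luminescence signal meaning cytotoxicity.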 The procedure, abridged:
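Luminescent ATP readout (CellTiter-Glo, 30 min, room temperature) in the same wells as the p53 bla ratio. HCT116 cells were treated for 16 h at 37C with DMSO-dissolved compounds.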

A short description of test [6]: TOX21_p53_BLA_p5_viability: Viability Assessment in the Tox21 HCT-116 p53 Agonism Beta-lactamase Assay, Phase 5 (AID 2283600). The gist of the method:
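Seeded cells (4000/well) settle 5 h before compound addition. Plates then incubate 16 h at 37C, receive FRET substrate for 2 h, and finally CellTiter-Glo, with luminescence measured after a 30 min room-temperature incubation.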

For test [7], the target named is Cellular tumor antigen p53 (Homo sapiens) (UniProt P04637). As to the kind of experiment: TOX21_p53_BLA_p4_ratio: Tox21 HCT-116 p53 Agonism Beta-lactamase Assay, Ratio, Phase 4 (AID 2283601). The gist of the method:
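HCT116 cells carrying an inducible beta-lactamase reporter were plated at 4000 cells/well, rested 5 h, then exposed to compounds in DMSO (217-fold dilution) for 16 h at 37C. CCF4-AM substrate was loaded 2 h at room temperature; 460/530 nm emission ratio scored gain-of-signal versus DMSO.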

The AC50 is the concentration at which the activity in the assay is half-maximal.

Results filed as inconclusive are left out. The source made the active and inactive calls. The calls were made as follows: active = hit-call score of the fitted dose curve at least 0.9, where 1 is the maximum; inconclusive = response in the unintended direction; inactive = score below 0.9.

Sequence of Cellular tumor antigen p53 (Homo sapiens) (P04637 whole entry, looked up): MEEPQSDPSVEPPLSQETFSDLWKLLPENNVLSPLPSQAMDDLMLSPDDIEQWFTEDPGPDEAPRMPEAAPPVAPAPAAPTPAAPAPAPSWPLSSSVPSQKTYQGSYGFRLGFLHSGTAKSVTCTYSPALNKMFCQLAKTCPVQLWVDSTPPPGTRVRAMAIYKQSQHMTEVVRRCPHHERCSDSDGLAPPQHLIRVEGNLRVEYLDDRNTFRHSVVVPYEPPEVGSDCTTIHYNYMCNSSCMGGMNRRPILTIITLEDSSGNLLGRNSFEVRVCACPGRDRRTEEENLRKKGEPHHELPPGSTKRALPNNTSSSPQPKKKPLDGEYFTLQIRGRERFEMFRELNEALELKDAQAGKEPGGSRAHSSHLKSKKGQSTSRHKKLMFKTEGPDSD

With `S=C=NCCc1ccccc1`, the molecule was classed as inactive in test [1], in test [2] and in test [4]. Besides, the half-maximal activity concentration (AC50) in test [3] is 59.3 µM (active).
As to `CC(C)c1ccc(NC(=O)N(C)C)cc1`, the molecule was called inactive in test [1], in test [2], in test [3], in test [5], in test [4] and in test [6]. The result in test [7] was inactive.
With `C[C@H]1CC[C@]2(NC1)O[C@H]1C[C@H]3[C@@H]4CC[C@H]5C[C@@H](O)CC[C@]5(C)[C@H]4CC[C@]3(C)[C@H]1[C@@H]2C`, the call in test [1], in test [2], in test [3], in test [5], in test [4] and in test [6] was inactive.
`Cc1nnc2n1-c1sc(CCc3ccc(CC(C)C)cc3)cc1C(c1ccccc1Cl)=NC2C` (stereo unspecified): the concentration at half-maximal activity (AC50) in test [1] is 23 µM (active); in test [2] it was 29 µM (active); in test [3], 27.4 µM (active); in test [5] it was 24.8 µM (active); in test [6], 23 µM (active); in test [7], 42.2 µM (active).
As to `COc1ccc2c3c1O[C@H]1[C@@H](O)C=C[C@H]4[C@@H](C2)NCC[C@@]341`, the outcome in test [1], in test [2], in test [3], in test [5], in test [4] and in test [6] was inactive. Besides, the result in test [7] was inactive.
On to `Cc1nnc2n1-c1sc(CCC(=O)N3CCOCC3)cc1C(c1ccccc1Cl)=NC2`, for which the result in test [1], in test [2], in test [3], in test [5] and in test [4] was inactive.
With `O=C(Nc1ccccc1)N(Cc1ccc(Cl)cc1)C1CCCC1`, the outcome in test [1], in test [2], in test [3], in test [4], in test [6] and in test [7] was inactive.
